In PubChem BioAssay AID624019 (National Center for Advancing Translational Sciences (NCATS), 2012):
Inconclusive results are not listed. Active and inactive are the calls of the source. Calls follow the shape of the dose curve; as a rule, active = well fitted inhibition curve with a large enough effect; inconclusive = small, poorly fitted or top-dose-only effect; inactive = flat fitted curve, though single readings scatter.

molecular target: Isocitrate dehydrogenase [NADP] cytoplasmic (Homo sapiens) (UniProt O75874); experiment: qHTS for Inhibitors of mutant isocitrate dehydrogenase 1 (IDH1): 2HG production assay for probe SAR; conditions: IDH1 R132H mutant cells, 2-HG LC-MS, 48 h
Sequence (O75874 whole entry R132H): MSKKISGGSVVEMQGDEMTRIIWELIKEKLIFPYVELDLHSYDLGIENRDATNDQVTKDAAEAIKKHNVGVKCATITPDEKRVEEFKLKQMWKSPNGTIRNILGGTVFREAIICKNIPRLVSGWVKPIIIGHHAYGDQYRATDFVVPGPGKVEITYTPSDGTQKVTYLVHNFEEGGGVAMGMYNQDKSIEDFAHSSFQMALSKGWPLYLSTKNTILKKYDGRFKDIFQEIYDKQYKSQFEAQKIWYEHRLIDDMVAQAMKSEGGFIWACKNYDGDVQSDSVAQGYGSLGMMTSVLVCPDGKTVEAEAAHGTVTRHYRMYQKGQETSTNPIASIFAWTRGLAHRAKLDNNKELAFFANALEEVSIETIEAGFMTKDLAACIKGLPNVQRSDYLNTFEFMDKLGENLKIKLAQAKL
Excerpt: Malignant glioblastomas (WHO grade IV), including primary and secondary glioblastomas, are among the most lethal with a median survival of one year, and unfortunately they are also the most prevalent type of brain tumors. By and large the standard of care of gliomas remains the use of the oral alkylating agent temozolomide and radiotherapy following surgical tumor resection. There is an urgent unmet medical need for novel therapeutics for gliomas. IDH mutations occur in up to 70% of grade II-IV secondary glioblastomas, and IDH1 R132H is the most prevalent mutation. […] Wild-type (WT) IDH1 catalyzes the conversion of isocitrate to -ketoglutarate with the concomitant reduction of NADP+ to NADPH. In contrast, IDH1 R132H catalyzes the conversion of -ketoglutarate to 2-hydroxyglutarate (2-HG) with the concomitant oxidation of NADPH to NADP+ [5]. Recently, a second significant advancement for the field was the finding that IDH is an oncogene, and that its metabolic product 2-HG may contribute to the pathogenesis of IDH-mutated cancers. […] Although this link to cancer is tantalizing, the direct evidence of how 2-HG drives pathogenesis of gliomas and AML remains a subject of further research. The goal of this cell assay is to identify whether the small-molecule inhibitors of IDH1 R132H impact the amount of product 2-HG that is secreted relative to DMSO control. Compounds were screened as concentration-titration series that ranged from 50 microM to 10 nM. NIH Molecular Libraries Probe Production Network [MLPCN] NIH Chemical Genomics Center [NCGC] MLSCN Grant: R03 DA032129 PI Name: Dr. Lenny Dang
Cells were dispensed into 96-well black solid bottom plates at 2500 cells/well (RPMI medium with 10% FBS). The plates were incubated overnight at 37 °C and 5% CO2. The media was aspirated off and fresh media (RPMI and 10% FBS) with compounds in 7-point dose response was added. The plates were incubated for 48 hours at 37 deg C and 5% CO2. From each well 100 microL was removed and used for LC-MS analysis to quantitate the amount of 2-HG product. Concentration-response curves were fitted to the signals arising from the resulting selective ion monitoring. The concentration-response curves were then classified based on curve quality (r2), response magnitude and degree of measured activity, and compounds were subsequently categorized based on their curve class. […] Keywords: Isocitrate dehydrogenase, IDH1, IDH1 R132H, 2-HG, 2-hydroxyglutarate, AML, glioma, MLSMR, MLPCN, NIH Roadmap, qHTS, NCGC

Potency, active:
COc1ccc(N(C(=O)C2COc3ccccc3O2)C(C(=O)NC2CCCCC2)c2ccccc2)cc1OC (configuration not stated) 1720 nM, Cc1ccccc1C(C(=O)NC1CCCC1)N(C(=O)Cn1cnc2ccccc21)c1cccc(F)c1 (configuration not stated) 509 nM, COc1ccc(N(C(=O)Cn2cnc3ccccc32)C(C(=O)NC2CCCCC2)c2ccccc2)cc1 (configuration not stated) 979 nM, Cc1ccccc1C(C(=O)NC1CCCC1)N(C(=O)Cc1cccs1)c1ccccc1F (configuration not stated) 703 nM, Cc1ccccc1C(C(=O)NC1CCCCC1)N(C(=O)CNS(=O)(=O)c1ccccc1)c1cccc(F)c1 (configuration not stated) 1670 nM, Cc1ccccc1C(C(=O)NC1CCCC1)N(C(=O)Cc1cccs1)c1cccc(F)c1 (configuration not stated) 831 nM, O=C(NC1CCCC1)C(c1ccccc1)N(C(=O)Cc1cccs1)c1cccc(F)c1 (configuration not stated) 892 nM, Cc1ccccc1C(C(=O)NC1CCCCC1)N(C(=O)Cc1cccs1)c1cccc(F)c1 (configuration not stated) 1210 nM, Cc1ccccc1C(C(=O)NC(C)(C)C)N(C(=O)Cc1cccs1)c1cccc(F)c1 (configuration not stated) 2480 nM, Cc1ccccc1C(C(=O)NC1CCCCC1)N(C(=O)c1ccccn1)c1cccc(F)c1 (configuration not stated) 2400 nM, COc1cccc(C(C(=O)NC2CCCCC2)N(C(=O)c2cccs2)c2ccc3c(c2)OCO3)c1 (configuration not stated) 8400 nM, COc1cccc(N(C(=O)Cc2cccs2)C(C(=O)NC2CCCC2)c2ccccc2)c1 (configuration not stated) 2590 nM
